# Inconclusive results are not listed. Where a call stands in place of a potency, no number is given. Active and inactive are the calls of the source. The call rests on the fitted dose curve; in most records, active means well fitted inhibition curve with a large enough effect; inconclusive means small, poorly fitted or top-dose-only effect; inactive means no such curve, though single readings can be large or run the other way.
# Test: Counterscreen qHTS for Identification of Calcium Integrin Binding Protein 1 (CIB1) Competitor
# Conditions: series mostly up to 114 µM
# Summary of the method: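 Compounds (final up to 114 uM) preincubated 15 min at room temperature with 1 uM CIB1-GST in calcium-containing HEPES pH 7.4 buffer; 100 nM scrambled FITC peptide added, and fluorescence polarization (480/540) measured after another 15 min.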
# Potency means the concentration at half of the fitted maximal effect.
row,SMILES,Potency
1,OCc1ccc(-c2ccc(-c3ccc(CO)s3)o2)s1,inactive
2,Cc1ccc(OCCn2c(CCNC(=O)c3ccsc3)nc3ccccc32)cc1,inactive
3,COC(=O)c1ccc(O)c2ncc(-c3ccc(C(=O)NCCCN(C)C)cc3)cc12,inactive
4,N#Cc1ccc(NS(=O)(=O)c2ccc(NC(=O)Cc3ccc(F)c(Cl)c3)cc2)cc1,inactive
5,Cn1cnc(-c2nccc3c(=O)[nH]c(OCCCC(F)(F)F)nc23)c1,inactive
6,O=Cc1c(-c2ccccc2)no[n+]1[O-],inactive
7,O=C(Cc1ccccc1)NC(c1ccco1)c1cc(Cl)c2cccnc2c1O (stereo not drawn),inactive
8,O=S(=O)(c1ccc2nc(Cl)c(Cl)nc2c1)N1CCN(S(=O)(=O)c2c(F)cccc2F)CC1,inactive
9,CN1CCN(c2ccc(-c3cc(O)c4ncccc4c3)cc2)CC1,inactive
10,Cc1cnc(-c2ccccc2C(C)C)nc1NCc1ccc(-c2ccc(F)nc2)cc1,44.7 µM (active)
11,CCOC(=O)c1c(-c2ccc(C)o2)csc1NC(=O)CSc1nnnn1-c1ccccc1,inactive
12,NC[C@H](O)c1ccc(O)c(O)c1,inactive
13,CC(O)c1ccc(-c2ccc3ncnc(N4CCOCC4)c3c2)o1 (stereo not drawn),inactive
14,CSC(Cc1ccc(Cl)cc1)C(=O)Nc1ccc(Cl)cc1C(=O)O (stereo not drawn),inactive
15,O=C1CCCC2=C1C1(CCOCC1)N=C(Nc1nc3ccccc3o1)N2,inactive
16,C[C@@H](NCc1cc2ccccc2[nH]1)c1cccc2ccccc12,inactive
17,CCCC1CCN(C(=O)COC(=O)c2ccc(S(C)(=O)=O)c([N+](=O)[O-])c2)CC1,inactive

row,SMILES,Potency
1,C/C(=C\c1ccc2c(c1)OCO2)C1Nc2cccc3cccc(c23)N1,12.6 µM (active)
2,CO[C@@]12[C@H](COC(N)=O)C3=C(C(=O)C(C)=C(N)C3=O)N1C[C@@H]1N[C@@H]12,inactive
3,COc1ccccc1Nc1cc2ccccc2c(=O)[nH]1,35.5 µM (active)
4,Cc1ccc(S(=O)(=O)Nc2cnccc2C(=O)Nc2nc(-c3ccc(Cl)cc3)cs2)cc1,inactive
5,CO[C@@H]1C(N(C)C(=O)c2ccccc2)C[C@H]2O[C@]1(C)n1c3ccccc3c3c4c(c5c6ccccc6n2c5c31)C(=O)NC4=O (stereo partly drawn),22.4 µM (active)
6,O=C(O)c1c(Cl)c(Cl)c(Cl)c(Cl)c1-c1c2cc(I)c(=O)c(I)c-2oc2c(I)c(O)c(I)cc12,inactive
7,COC(=O)c1cc(Cl)ccc1NS(=O)(=O)C(F)(F)F,inactive
8,Cc1ccc2nc3sc(C(=O)NCc4ccco4)cc3cc2c1,inactive
9,O=C1CCCC2=C1C(c1cccnc1Br)N=C(Nc1nc3ccccc3o1)N2 (stereo not drawn),inactive
10,Cn1c(NC2=NC3(CCCC3)C3=C(CCCC3=O)N2)nc2ccccc21,inactive
11,C[C@H]1COC2=C1C(=O)C(=O)c1c2ccc2c1CCCC2(C)C,inactive
12,Cc1cc2c(C(C)C)c(O)c(O)c(C=O)c2c(O)c1-c1c(C)cc2c(C(C)C)c(O)c(O)c(C=O)c2c1O,inactive
13,Cc1ccc(S(=O)(=O)Nc2ccc(Br)cc2C(=O)Nc2nc(-c3ccccc3)cs2)cc1,inactive
14,NC(=O)c1ncn([C@@H]2O[C@H](CO)[C@@H](O)[C@H]2O)c1O,inactive
15,O=[S+]([O-])(Nc1nccs1)c1ccc(NCc2cc(F)cc(Cl)c2O)cc1,inactive
16,COc1ccc(CC(=O)Nc2ccc(S(=O)(=O)Nc3cc(C)on3)cc2)cc1C,inactive
